Activity calls are given as the source filed them. The calls were made as follows: active = hit-call score of the fitted dose curve at least 0.9, where 1 is the maximum; inactive = score below 0.9.
Assays:
[1] = read-out: Transforming growth factor beta 1 (TGFb1), TGFB1 (gene 7040); assay: BSK_KF3CT_TGFb1: BioMAP Diversity Plus: KF3CT Assay for Transforming growth factor beta 1 (TGFb1) Biomarker Activity (AID 2283072); conditions: primary human keratinocytes with fibroblasts; actives raise or lower the signal
Summary of the method: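 Read-out: ELISA for TGF-b1 in keratinocyte/foreskin fibroblast human skin co-culture, 24 h after dosing; bidirectional curve fit vs DMSO baseline; gain or loss of signal scored.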

[2] = read-out: C-C motif chemokine 2 (Homo sapiens) (UniProt P13500); assay: BSK_KF3CT_MCP1: BioMAP Diversity Plus: KF3CT Assay for Monocyte Chemoattractant Protein 1 (MCP1/CCL2) Biomarker Activity (AID 2283073); conditions: primary human keratinocytes with fibroblasts; actives raise or lower the signal
Summary of the method: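 Human keratinocyte–foreskin fibroblast co-culture; MCP-1 measured by ELISA 24 h after dosing. Bidirectional fit vs DMSO; cytotoxicity tracked by SRB total protein in parallel cultures.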

[3] = read-out: Matrix Metallopeptidase 9 (MMP9), MMP9 (gene 4318); assay: BSK_KF3CT_MMP9: BioMAP Diversity Plus: KF3CT Assay for Matrix Metallopeptidase 9 (MMP9) Biomarker Activity (AID 2283074); conditions: primary human keratinocytes with fibroblasts; actives raise or lower the signal;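 as to AC50: MMP9 protein level quantified by ELISA in the co-culture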
Summary of the method: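 MMP-9 quantified by ELISA after 24 h chemical treatment of primary human skin keratinocyte/fibroblast co-cultures; gain or loss fitted against DMSO, with parallel SRB staining (0.1% SRB, 560 nm) for overt cytotoxicity.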

[4] = read-out: urokinase plasminogen activator (uPA), PLAU (gene 5328); assay: BSK_KF3CT_uPA: BioMAP Diversity Plus: KF3CT Assay for urokinase plasminogen activator (uPA) Biomarker Activity (AID 2283075); conditions: primary human keratinocytes with fibroblasts; actives raise or lower the signal
Summary of the method: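 ELISA read-out of uPA 24 h after dosing human skin keratinocytes co-cultured with foreskin fibroblasts. Signal change fitted both ways relative to DMSO; sulforhodamine B on parallel cultures marks overt cytotoxicity.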

CD40, CD40 (gene 958) = assay: BSK_LPS_CD40: BioMAP Diversity Plus: LPS Assay for CD40 Biomarker Activity (AID 2283076); conditions: primary human HUVEC with PBMC; actives raise or lower the signal
Summary of the method: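 HUVEC plus PBMC co-culture stimulated with LPS; CD40 quantified by ELISA 24 h after compound dosing. Fitting was bidirectional relative to DMSO. SRB staining of parallel cultures flagged overt cytotoxicity.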

[5] = read-out: E-selectin (Homo sapiens) (UniProt P16581); assay: BSK_LPS_Eselectin: BioMAP Diversity Plus: LPS Assay for Eselectin Biomarker Activity (AID 2283077); conditions: primary human HUVEC with PBMC; actives raise or lower the signal
Summary of the method: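 Human umbilical vein endothelial cells co-cultured with PBMC under LPS stimulation; cell-surface E-selectin measured by ELISA 24 h after dosing. Change in either direction versus DMSO, with SRB total-protein staining in parallel cultures for cytotoxicity.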

[6] = read-out: Interleukin-8 (IL8), CXCL8 (gene 3576); assay: BSK_LPS_IL8: BioMAP Diversity Plus: LPS Assay for Interleukin-8 (IL8) Biomarker Activity (AID 2283078); conditions: primary human HUVEC with PBMC; actives raise or lower the signal
Summary of the method: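 Human umbilical vein endothelial cells co-cultured with PBMC, LPS-stimulated, exposed to compound for 24 h. IL-8 quantified by ELISA; fitted in both directions against DMSO, with SRB total-protein staining of parallel cultures for cytotoxicity.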

[7] = BSK_LPS_SRB: Viability Assessment in the BioMAP Diversity Plus: LPS Assay (AID 2283079); conditions: primary human HUVEC with PBMC;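 also: total protein by sulforhodamine B absorbance as a cytotoxicity measure; measured one day after compound addition; fitted in both directions against DMSO so loss or gain of signal counts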
Summary of the method: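 Co-culture of human umbilical vein endothelial cells and PBMC, read 24 h after dosing. Total protein by 0.1% SRB staining after 10% TCA fixation, absorbance at 560 nm; bidirectional fit against DMSO.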

[8] = read-out: Interleukin-1 alpha (IL1a), IL1A (gene 3552); assay: BSK_LPS_IL1a: BioMAP Diversity Plus: LPS Assay for Interleukin-1 alpha (IL1a) Biomarker Activity (AID 2283080); conditions: primary human HUVEC with PBMC; actives raise or lower the signal
Summary of the method: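 Human umbilical vein endothelial cells co-cultured with PBMC and stimulated with LPS; IL-1a measured by ELISA 24 h after dosing. Bidirectional fitting against DMSO; cytotoxicity checked by SRB staining in parallel cultures.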

[9] = read-out: Monocyte Chemoattractant Protein-1 (MCP1), CCL2 (gene 6347); assay: BSK_LPS_MCP1: BioMAP Diversity Plus: LPS Assay for Monocyte Chemoattractant Protein-1 (MCP1) Biomarker Activity (AID 2283081); conditions: primary human HUVEC with PBMC; actives raise or lower the signal;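 as to AC50: secreted MCP-1 protein quantified by ELISA in culture supernatant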
Summary of the method: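 Human umbilical vein endothelial cells co-cultured with PBMC, LPS-stimulated; secreted MCP-1 measured by ELISA 24 h after compound addition. Bidirectional curve fitting against DMSO baseline; SRB total-protein staining in parallel cultures for cytotoxicity.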

E-selectin (Homo sapiens), sequence (P16581 whole entry, looked up): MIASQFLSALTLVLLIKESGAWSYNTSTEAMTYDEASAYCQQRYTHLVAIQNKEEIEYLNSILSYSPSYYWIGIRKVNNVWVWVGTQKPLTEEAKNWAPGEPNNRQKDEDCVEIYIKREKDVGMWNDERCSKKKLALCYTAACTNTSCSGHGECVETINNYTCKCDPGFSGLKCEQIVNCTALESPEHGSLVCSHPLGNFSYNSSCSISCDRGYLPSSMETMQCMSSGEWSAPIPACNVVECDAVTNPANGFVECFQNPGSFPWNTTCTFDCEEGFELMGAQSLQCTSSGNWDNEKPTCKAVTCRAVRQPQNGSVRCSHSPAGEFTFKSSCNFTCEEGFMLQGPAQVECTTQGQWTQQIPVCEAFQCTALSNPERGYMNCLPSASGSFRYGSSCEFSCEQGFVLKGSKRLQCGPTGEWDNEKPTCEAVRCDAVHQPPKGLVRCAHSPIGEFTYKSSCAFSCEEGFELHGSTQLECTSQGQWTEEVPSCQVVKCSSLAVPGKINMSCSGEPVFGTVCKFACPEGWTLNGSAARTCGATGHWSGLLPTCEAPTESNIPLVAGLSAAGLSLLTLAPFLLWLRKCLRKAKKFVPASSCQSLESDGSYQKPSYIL

With `CC#C[C@]1(O)CC[C@H]2[C@@H]3CCC4=CC(=O)CCC4=C3[C@@H](c3ccc(N(C)C)cc3)C[C@@]21C` the outcome [1] was “inactive”, the AC50 [2] was 34.2 µM (active) and the AC50 [3] was 24.1 µM (active). For the same compound, the outcome [4] was “inactive”, the AC50 (CD40, CD40 (gene 958)) was 33.8 µM (active) and the AC50 [5] was 30.5 µM (active). For the same compound, the AC50 [6] was 32.6 µM (active), the AC50 [7] was 27.9 µM (active) and the AC50 [8] was 31.3 µM (active). The AC50 [9] was 31.5 µM (active).
For `CCc1ccc(CCOc2ccc(CC3SC(=O)NC3=O)cc2)nc1` (stereo not given), the outcome [1] was “inactive”, the outcome [2] was “inactive” and the outcome [3] was “inactive”. The outcome [4] was “inactive”, the outcome (CD40, CD40 (gene 958)) was “inactive” and the outcome [5] was “inactive”. The outcome [6] was “inactive”, the outcome [7] was “inactive” and the outcome [8] was “inactive”. For the same compound, the outcome [9] was “inactive”.
In the case of `CCC(=C(c1ccc(O)cc1)c1ccc(OCCN(C)C)cc1)c1ccccc1`, the AC50 [1] was 9.8 µM (active), the AC50 [2] was 10.2 µM (active) and the AC50 [3] was 8.87 µM (active). For the same compound, the AC50 [4] was 11.8 µM (active), the AC50 (CD40, CD40 (gene 958)) was 7.71 µM (active) and the AC50 [5] was 19.8 µM (active). For the same compound, the AC50 [6] was 13.3 µM (active), the AC50 [7] was 9.13 µM (active) and the AC50 [8] was 8.66 µM (active). For the same compound, the AC50 [9] was 9.72 µM (active).
In the case of `CC(C)(C)c1ccc(O)c(C(C)(C)C)c1`, the AC50 [1] was 8.63 µM (active), the AC50 [2] was 13.4 µM (active) and the AC50 [3] was 9.23 µM (active). For the same compound, the AC50 [4] was 11.3 µM (active), the AC50 (CD40, CD40 (gene 958)) was 14 µM (active) and the AC50 [5] was 13.3 µM (active). The AC50 [6] was 26.6 µM (active), the AC50 [7] was 17.7 µM (active) and the AC50 [8] was 14.4 µM (active). The AC50 [9] was 26.7 µM (active).
For `COCC(C)OCC(C)O` (stereo not given), the outcome [1] was “inactive”, the outcome [2] was “inactive” and the outcome [3] was “inactive”. For the same compound, the outcome [4] was “inactive”, the outcome (CD40, CD40 (gene 958)) was “inactive” and the outcome [5] was “inactive”. The outcome [6] was “inactive”, the outcome [7] was “inactive” and the outcome [8] was “inactive”. For the same compound, the outcome [9] was “inactive”.
For `CCCCC(CC)COC(=O)CCCCC(=O)OCC(CC)CCCC` (stereo not given), the outcome [1] was “inactive”, the outcome [2] was “inactive” and the outcome [3] was “inactive”. For the same compound, the outcome [4] was “inactive”, the outcome (CD40, CD40 (gene 958)) was “inactive” and the outcome [5] was “inactive”. The outcome [6] was “inactive”, the outcome [7] was “inactive” and the outcome [8] was “inactive”. For the same compound, the outcome [9] was “inactive”.
For `CC1=C(/C=C/C(C)=C/C=C/C(C)=C/C(=O)O)C(C)(C)CCC1`, the AC50 [1] was 30.1 µM (active), the AC50 [2] was 32.4 µM (active) and the AC50 [3] was 32.6 µM (active). The AC50 [4] was 31.2 µM (active), the AC50 (CD40, CD40 (gene 958)) was 4.45 µM (active) and the AC50 [5] was 6.18 µM (active). For the same compound, the outcome [6] was “inactive”, the outcome [7] was “inactive” and the outcome [8] was “inactive”. The outcome [9] was “inactive”.
In the case of `COc1ccc([N+](=O)[O-])cc1N`, the outcome [1] was “inactive”, the outcome [2] was “inactive” and the outcome [3] was “inactive”. For the same compound, the outcome [4] was “inactive”, the outcome (CD40, CD40 (gene 958)) was “inactive” and the outcome [5] was “inactive”. The outcome [6] was “inactive”, the outcome [7] was “inactive” and the outcome [8] was “inactive”. For the same compound, the outcome [9] was “inactive”.
With `CC[C@H](C)[C@@H](C(=O)O)n1sc2ccccc2c1=O` the outcome [1] was “inactive”, the outcome [2] was “inactive” and the outcome [3] was “inactive”. The outcome [4] was “inactive”, the outcome (CD40, CD40 (gene 958)) was “inactive” and the outcome [5] was “inactive”. The outcome [6] was “inactive”, the outcome [7] was “inactive” and the AC50 [8] was 25.9 µM (active). The outcome [9] was “inactive”.
With `CCCCCCCCCCCCCCCS(=O)(=O)Oc1ccccc1` the outcome [1] was “inactive”, the outcome [2] was “inactive” and the outcome [3] was “inactive”. For the same compound, the outcome [4] was “inactive”, the outcome (CD40, CD40 (gene 958)) was “inactive” and the outcome [5] was “inactive”. For the same compound, the outcome [6] was “inactive”, the outcome [7] was “inactive” and the outcome [8] was “inactive”. For the same compound, the outcome [9] was “inactive”.
For `CC(=O)CC(C)(C)O`, the outcome [1] was “inactive”, the outcome [2] was “inactive” and the outcome [3] was “inactive”. For the same compound, the outcome [4] was “inactive”, the outcome (CD40, CD40 (gene 958)) was “inactive” and the outcome [5] was “inactive”. The outcome [6] was “inactive”, the outcome [7] was “inactive” and the outcome [8] was “inactive”. The outcome [9] was “inactive”.
With `CCc1nn(C2CCCCC2)c2cc(C3(C#N)CCC(C(=O)O)CC3)ccc12` (stereo not given) the outcome [1] was “inactive”, the AC50 [2] was 20 µM (active) and the AC50 [3] was 8.4 µM (active). The AC50 [4] was 11.3 µM (active), the AC50 (CD40, CD40 (gene 958)) was 2.51 µM (active) and the AC50 [5] was 16.1 µM (active). For the same compound, the AC50 [6] was 20 µM (active), the AC50 [7] was 4.2 µM (active) and the AC50 [8] was 1.15 µM (active). For the same compound, the AC50 [9] was 10.1 µM (active).
For `OC1CCCCC1`, the outcome [1] was “inactive”, the outcome [2] was “inactive” and the outcome [3] was “inactive”. The outcome [4] was “inactive”, the outcome (CD40, CD40 (gene 958)) was “inactive” and the outcome [5] was “inactive”. The outcome [6] was “inactive”, the outcome [7] was “inactive” and the outcome [8] was “inactive”. The outcome [9] was “inactive”.
In the case of `COC(=O)CCCCC(=O)OC`, the outcome [1] was “inactive”, the outcome [2] was “inactive” and the outcome [3] was “inactive”. The outcome [4] was “inactive”, the outcome (CD40, CD40 (gene 958)) was “inactive” and the outcome [5] was “inactive”. For the same compound, the outcome [6] was “inactive”, the outcome [7] was “inactive” and the outcome [8] was “inactive”. The outcome [9] was “inactive”.
For `CN1CCN(c2ccccc2/C=C2\SCCN(c3ccc(Cl)c(Cl)c3)C2=O)CC1`, the AC50 [1] was 29.1 µM (active), the AC50 [2] was 32.4 µM (active) and the AC50 [3] was 26.8 µM (active). The AC50 [4] was 30.1 µM (active), the AC50 (CD40, CD40 (gene 958)) was 7.34 µM (active) and the outcome [5] was “inactive”. The AC50 [6] was 20 µM (active), the AC50 [7] was 16.3 µM (active) and the AC50 [8] was 20 µM (active). The AC50 [9] was 12.1 µM (active).
For `CN1CCC[C@H]1c1cccnc1`, the outcome [1] was “inactive”, the outcome [2] was “inactive” and the outcome [3] was “inactive”. The outcome [4] was “inactive”, the outcome (CD40, CD40 (gene 958)) was “inactive” and the outcome [5] was “inactive”. For the same compound, the outcome [6] was “inactive”, the outcome [7] was “inactive” and the outcome [8] was “inactive”. The outcome [9] was “inactive”.
In the case of `CCCCCCC(=O)O`, the outcome [1] was “inactive”, the outcome [2] was “inactive” and the outcome [3] was “inactive”. The outcome [4] was “inactive”, the outcome (CD40, CD40 (gene 958)) was “inactive” and the outcome [5] was “inactive”. For the same compound, the outcome [6] was “inactive”, the outcome [7] was “inactive” and the outcome [8] was “inactive”. The outcome [9] was “inactive”.
